Measured values published in PubChem BioAssay AID1030 (National Center for Advancing Translational Sciences (NCATS), 2008).
The campaign covered roughly 220,000 compounds. About 16,000 (7.3%) were called active. About 25% were inconclusive and are not listed. The call rests on the fitted dose curve; in most records, active means well fitted inhibition curve with a large enough effect (not every such curve was filed as active); inconclusive means small, poorly fitted or top-dose-only effect, or another doubt; inactive means no such curve, though single readings can be large or run the other way. For the sample, actives were picked, then their nearest neighbours and some compounds at random.

biological target: Aldehyde dehydrogenase 1A1 (Homo sapiens) (UniProt P00352); assay: qHTS Assay for Inhibitors of Aldehyde Dehydrogenase 1 (ALDH1A1); settings: Purified ALDH1A1, NADH fluorescence, propionaldehyde substrate; series mostly up to 75.3 µM; activity, negative = inhibition: at the top concentration;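 on activity, negative = inhibition: plate controls were no enzyme wells and a reference inhibitor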
Potency means the concentration at half of the fitted maximal effect.

Aldehyde dehydrogenase 1A1 (Homo sapiens), sequence (P00352 whole entry, looked up): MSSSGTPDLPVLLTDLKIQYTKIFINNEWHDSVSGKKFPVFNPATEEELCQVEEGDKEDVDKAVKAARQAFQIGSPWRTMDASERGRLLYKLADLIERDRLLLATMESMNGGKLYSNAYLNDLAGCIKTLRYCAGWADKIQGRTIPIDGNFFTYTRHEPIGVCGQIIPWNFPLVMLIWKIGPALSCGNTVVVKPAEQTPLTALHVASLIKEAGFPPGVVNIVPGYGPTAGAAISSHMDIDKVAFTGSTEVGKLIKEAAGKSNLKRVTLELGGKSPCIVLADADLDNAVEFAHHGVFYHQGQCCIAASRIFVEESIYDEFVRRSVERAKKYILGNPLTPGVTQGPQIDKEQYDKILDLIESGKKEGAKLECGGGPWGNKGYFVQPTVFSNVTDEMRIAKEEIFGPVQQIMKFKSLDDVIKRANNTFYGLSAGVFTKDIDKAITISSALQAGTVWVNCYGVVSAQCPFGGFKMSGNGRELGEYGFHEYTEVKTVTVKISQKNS

| SMILES | activity, negative = inhibition | Potency |
| --- | --- | --- |
| CCCCCCSc1nsc(N)n1 | 4.63% (inactive) | – |
| CC(=O)OC1C([N+]2(C)CCCCC2)C[C@H]2C3CC[C@H]4C[C@H](OC(C)=O)C([N+]5(C)CCCCC5)CC4(C)C3CCC12C (stereo partly drawn) | -0.578% (inactive) | – |
| Cc1ccccc1-n1cc(CNC(=O)CC2C(=O)NCCN2C/C=C/c2ccccc2)cn1 (stereo not drawn) | 7.17% (inactive) | – |
| O=C(N1CCCC1)C12CC3CC(C1)CC(C(=O)N1CCCC1)(C3)C2 | -2.48% (inactive) | – |
| O=C(Nc1cccc(F)c1)N1C2CCC1CC(O)(c1cccnc1)C2 (stereo not drawn) | 2.68% (inactive) | – |
| COc1cccc(CNC(=O)CCC2CCCN(C(=O)c3cc(C)[nH]n3)C2)c1 (stereo not drawn) | -5.25% (inactive) | – |
| Cn1c(=O)c2c(nc(SCC(=O)Nc3ccccc3N3CCCCC3)n2C)n(C)c1=O | -12.6% (inactive) | – |
| CC(=O)C1C(c2ccc(Cl)cc2)c2c(n[nH]c2C)CC1(C)O (stereo not drawn) | 2.01% (inactive) | – |
| CC(C)OCCCNc1nc2c(c(=O)n(Cc3ccccc3F)c(=O)n2C)n1C | 2.22% (inactive) | – |
| Cc1ccc(S(=O)(=O)N(C)CC(=O)NC2CCCC2)cc1 | -2.42% (inactive) | – |
| Cc1cc(C)cc(OCC(=O)NCc2cc(C)nc3ccccc23)c1 | -4.15% (inactive) | – |
| Oc1ccc(-c2onc3ccc(Cl)cc23)cc1 | – | 11.2 µM (active) |
| O=C(NCc1ccccc1)C1=C[C@H](C2CC2)C[C@H](OCc2ccc(CO)cc2)O1 | -12.3% (inactive) | – |
| Cc1ccc(-c2csc(NNC(=O)c3ccccc3)n2)cc1 | -4.96% (inactive) | – |
| N#C/C=C(/c1ccc(F)cc1)N1CCOCC1 | -0.308% (inactive) | – |
| Cc1ccc2c(C(=O)CN3CCCC3)c(C)[nH]c2c1 | 2.72% (inactive) | – |
| CCN(CC)C(=O)CSc1nc2ccccc2n1CC(=O)N1CCN(c2ccccc2OC)CC1 | 5.85% (inactive) | – |
| Cc1cc(C)c2cc(CN(Cc3cccs3)Cc3nnnn3CC3CCCO3)c(=O)[nH]c2c1 (stereo not drawn) | – | 11.2 µM (active) |
| N=C1C(c2nc3ccccc3s2)=C(O)CN1NC(=O)c1ccc([N+](=O)[O-])cc1 | – | 1.78 µM (active) |
| O=C(CSc1nnc(-c2ccncc2)n1-c1ccc(Cl)cc1)Nc1ccc(C(=O)O)cc1 | 6.45% (inactive) | – |
| O=C(N/N=C/c1cc2c(cc1Br)OCO2)C1COc2ccccc2O1 (stereo not drawn) | – | 25.1 µM (active) |
| CCc1nnc(NS(=O)(=O)c2ccc(NC(=S)NC(=O)/C=C/c3cccs3)cc2)s1 | – | 12.6 µM (active) |
| CC(=O)N1CCN(CCN=CC2=C(O)CC(C)(C)CC2=O)CC1 | -14.2% (inactive) | – |
| CCNC(=O)N1c2ccccc2Sc2ccccc21 | 6% (inactive) | – |
| COc1ccc(OC)c(NC(=O)N[C@H](Cc2ccccc2)C(=O)NN)c1 | 0.169% (inactive) | – |
| Cc1cc(-c2nnc(CCC(=O)NC(c3ccccc3)c3ccccc3)o2)no1 | -6.35% (inactive) | – |
| CCCCn1c(=S)[nH]c2ccccc2c1=O | -7.63% (inactive) | – |
| Cc1ccc(C)c(NC(CC(=O)c2ccccc2)C(=O)OCC(=O)c2cccs2)c1 (stereo not drawn) | – | 7.08 µM (active) |
